Hits are enriched below; roughly 5.3% of the tested compounds scored in any of these assays.
PNC inhibitor – perinucleolar compartment assembly inhibition. PC3M PTB-GFP, PNC prevalence imaging, 16 h; active compounds read low. activity change (PNC), negative = inhibition, % at 10 µM. hit rate 3.1% among 140,000;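 active means readout at or below -70, meaning at least 70% loss of cells showing the perinucleolar compartment, a nuclear body marking cancer cells; inconclusive means readout between -30 and a set limit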;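 further: plate controls were DMSO wells for no effect and camptothecin positive control wells for full effect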
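PC3M cells stably expressing PTB-GFP, 750–1000 cells/well, treated 16 h at 37 °C with compound (23 nl of library stock), in duplicate. After paraformaldehyde fixation and Hoechst stain, imaged at 20x; PNC prevalence scored by image analysis.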
HPGD inh – inhibitors of human 15-hydroxyprostaglandin dehydrogenase (HPGD) | AID 894 | purified HPGD, NADH fluorescence kinetic, PGE2 substrate | Potency, µM, inactives show at the top dose activity change, negative = inhibition, hits mostly inhibitors | hit rate 4.3% among 150,000 | P15428; active means well fitted inhibition curve with a large enough effect, not every such curve was filed as active; inconclusive means small, poorly fitted or top-dose-only effect, or another doubt; inactive means no such curve, though single readings can be large or run the other way; further: potency means the concentration at half of the fitted maximal effect
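20 nM HPGD preincubated 15 min at room temperature with compound in 50 mM Tris-HCl pH 8, 0.01% Tween 20. Started with 1 mM NAD+ and 30 uM prostaglandin E2; NADH fluorescence (360/450 nm) read 5 times over 30-s intervals, last minus first.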
IMPase Li inh – IMPase inhibition in cells with lithium potentiation. hit rate 0.35% among 210,000. AID 1457. CHO-M1 cells, IP1 TR-FRET (IP-One), carbachol + lithium. Potency, µM (highest dose often 59.4 µM), without a hit: at the highest dose activity, negative = IMPase inhibition, actives largely listed as inhibitors;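 further: IP1 builds up when IMPase is blocked and the TR-FRET signal falls; potency means the concentration at half of the fitted maximal effect; plate controls were basal vehicle for no effect and high inhibitor control for full effect; nearly all actives have a fitted effect of over 50% in size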
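Lithium-sensitised IP1 accumulation assay; M1-expressing CHO cells treated 30 min at 37C with compound. Competitive antibody detection by time-resolved FRET followed a 10 min room-temperature lysis step.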
ALOX12 inhib – blocks human 12-lipoxygenase activity | Potency, µM (doses to about 57.1 µM), for inactives: at the top dose activity change, negative = inhibition, actives largely listed as inhibitors | P18054 | AID 1452 | hit rate 0.12% among 150,000 | purified 12-hLO, xylenol orange hydroperoxide absorbance; further: potency means the concentration at half of the fitted maximal effect; nearly all actives have a fitted effect of over 55% in size
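Lipoxygenase turnover measured by absorbance at 573 and 405 nm after Fe-XO development. Human 12hLO 150 nM, arachidonate 40 uM, pH 7.0 Hepes buffer with detergent; 15 min compound preincubation, 30 min reaction.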
IMPase cell inh – IMPase inhibition in cells; P97697; CHO-M1 cells, IP1 accumulation, HTRF TR-FRET ratio; inhibition (IP1 accumulation), % at 46.1 µM; 120,000 tested, under 10 active; AID 901; active means well fitted curve in the direction sought with a large enough effect in the signal ratio, not every such curve was filed as active; inconclusive means small, poorly fitted or top-dose-only effect, or a change in a side signal; inactive means no such curve, though single readings can be large or run the other way; the % refers to the signal ratio;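 further: cells stimulated with carbachol in lithium chloride buffer; plate controls were DMSO basal wells for no effect and reference inhibitor wells for full effect; higher means more IMPase inhibition seen as more IP1 and lower FRET ratio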
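Elevated IP1 in lysates lowers TR-FRET signal (665/620 ratio and 620 channel reported). Cells were CHO-M1, given carbachol (50 uM as added) plus 50mM LiCl, pH 7.4, 30 min, 37C; compounds titrated up to 46 uM; AC50 by Hill equation.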
15-hLO-2 inh – 15-hLO-2 (ALOX15B) enzyme inhibition; purified 15hLO-2, xylenol orange hydroperoxide absorbance; AID 881; hit rate 0.56% among 110,000; O15296; Potency, µM (top dose mostly 57.1 µM), for the others: top-dose activity change, negative = inhibition, hits mostly inhibitors; further: potency means the concentration at half of the fitted maximal effect; nearly all actives have a fitted effect of over 60% in size
Target sequence (O15296 whole entry, looked up): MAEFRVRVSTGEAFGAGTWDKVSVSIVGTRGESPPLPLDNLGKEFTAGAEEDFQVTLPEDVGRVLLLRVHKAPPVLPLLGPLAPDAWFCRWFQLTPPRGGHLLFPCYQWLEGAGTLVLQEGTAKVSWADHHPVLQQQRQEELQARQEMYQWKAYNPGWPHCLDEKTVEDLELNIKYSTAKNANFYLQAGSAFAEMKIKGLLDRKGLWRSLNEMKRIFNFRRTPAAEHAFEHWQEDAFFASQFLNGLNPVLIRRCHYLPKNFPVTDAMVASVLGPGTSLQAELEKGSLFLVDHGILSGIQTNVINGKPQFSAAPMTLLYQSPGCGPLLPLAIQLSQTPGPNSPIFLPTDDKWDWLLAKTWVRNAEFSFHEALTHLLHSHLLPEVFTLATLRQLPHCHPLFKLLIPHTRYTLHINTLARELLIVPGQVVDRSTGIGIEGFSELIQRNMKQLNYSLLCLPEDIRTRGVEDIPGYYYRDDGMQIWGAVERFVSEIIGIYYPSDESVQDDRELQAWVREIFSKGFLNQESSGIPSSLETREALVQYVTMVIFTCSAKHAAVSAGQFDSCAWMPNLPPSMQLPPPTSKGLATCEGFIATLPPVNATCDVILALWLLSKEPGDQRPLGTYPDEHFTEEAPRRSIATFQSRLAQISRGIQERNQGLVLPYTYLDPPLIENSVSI
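Screening format was qHTS against 50 nM purified 15hLO-2 in Hepes pH 7.5 with detergent. Activity follows hydroperoxide formation from 45 uM arachidonic acid, measured as 573:405 nm absorbance ratio of the ferric-xylenol orange complex.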
The depositor's hits bear a star; ? = inconclusive; / = not tested or not shown; ! = not active in a repeat; [ ] = another dose, or the depositor's remark. Unless noted, the call rests on the fitted dose curve; in most records, active means well fitted curve in the direction sought with a large enough effect; inconclusive means small, poorly fitted or top-dose-only effect, or another doubt; inactive means no such curve, though single readings can be large; an effect the other way counts as inactive or inconclusive. Unless noted, on the % scale 0 is the no-effect control and ±100 the full control effect.

SMILES | PNC inhibitor | HPGD inh | IMPase Li inh | ALOX12 inhib | IMPase cell inh | 15-hLO-2 inh
Cc1c(N=Cc2c(O)n(Cc3ccccc3)c(=O)[nH]c2=O)c(=O)n(-c2ccccc2)n1C | 6 | ? | 8% | -1% | / | /
CCN(CC)C(=O)c1ccc(N2C(=O)C3CC=C(Cl)CC3C2=O)cc1 (configuration not stated) | -86* | 13µM* | 12%[38.3 µM] | -3% | 7 | 1%
O=C(NC1(C(F)(F)F)Oc2ccccc2O1)N1CCC2(CC1)OCCO2 | -119* | ? | 9% | -9% | -4 | /
O=C1NC(=O)N(CCC2=CCCCC2)C(=O)/C1=C/c1ccc(O)cc1 | -15 | 11µM* | 6% | -6% | -1 | /
O=c1ccc2cc(O[C@H]3OC(CO)C(O)C(O)C3O)c(O)cc2o1 (some centres not stated) | / | ? | 13µM* | -11% | / | -10%
c1ccc2c(c1)CC1CNCc3cccc(c31)S2 (configuration not stated) | -117* | -2% | -18% | 0% | / | /
O=C1C[C@@H](c2ccc(O)cc2)Oc2cc(O)cc(O)c21 | 0 | -7% | 1% | -2% | -2[20.6 µM] | -2%[25.6 µM]
C[C@@H]1[C@H]2C=C[C@@H]1[C@@H](c1c3ccc(=O)c(O)c-3oc3c(O)c(O)ccc13)[C@@H]2C(=O)O | / | / | / | -23%[11.4 µM] | / | ?
Nc1c2c(nc3sc4c(c13)CCCCC4)CCCC2 | -113* | -17% | 16% | 3% | / | /
COP(=O)(OC)O/C(=C\Cl)c1cc(Cl)c(Cl)cc1Cl | / | -9% | -3% | 1% | / | 0%
Cc1cc(C)cc(N2C(=O)NC(=O)/C(=C\C=C\c3ccco3)C2=O)c1 | 51 | 10µM* | 10% | -28% | / | /
Cc1cccn2c(NCC3CCCO3)c(C(C)C)nc12 (configuration not stated) | -127* | ? | 11%[38.3 µM] | 1% | 9 | -5%
C=CCN1C(=O)NC(=O)/C(=C/c2cccn2C)C1=O | -7 | -23% | 7%[38.3 µM] | 1% | 9 | -27%
CC1(C)Cc2c(sc3c2C(=O)NC(c2cccnc2)N3)CO1 (configuration not stated) | -101* | ? | 10%[38.3 µM] | -3% | -22 | 2%[2.29 µM]
O=C(O)/C=C\c1ccc[c]([Sb])c1 | / | -4% | -7% | / | / | /
C=CCn1c(O)c(C(CC)=Nc2cc(OC)ccc2OC)c(=O)[nH]c1=O | 31 | -29% | 25%[38.3 µM] | -16% | 13 | -5%
CC1=NN(c2ccccc2)C(=O)C1/C=C1\C(=O)NC(=O)N(c2cc(C)cc(C)c2)C1=O (configuration not stated) | -15 | -28% | 4% | 1% | ? | /
O=C(OC1Cc2c(O)cc(O)cc2OC1c1cc(O)c(O)c(O)c1)c1cc(O)c(O)c(O)c1 (configuration not stated) | / | 14µM* | -14% | -14% | / | -29%
O=[N+]([O-])c1cc(Cl)c(Cl)c(Cl)c1 | / | -3% | 15% | 2% | / | -17%
Cc1ccc(-c2nc3ccc(C)cn3c2CC(=O)N(C)C)cc1 | / | ? | 3% | 0% | / | -5%
CCn1c(N)c(C(=O)NC)sc1=S | ? | 3.5µM* | 14%[38.3 µM] | -14% | -3 | 4%
CCOP(=O)(OCC)C(NC(=O)c1ccc(C)cc1)=C(Cl)Cl | 35 | -6% | -1% | -1% | -5 | /
CCC(=Nc1cc(OC)ccc1OC)c1c(O)[nH]c(=O)[nH]c1=O | 48 | 25µM* | 2%[38.3 µM] | 0% | 8 | -5%
O=C1NC(c2cccnc2)Nc2sc3c(c21)CCCC3 (configuration not stated) | -100* | -26% | 6% | 10% | -6 | /
CN1C2CCC1/C(=C/c1ccccn1)C(=O)/C2=C\c1ccccn1 | -109* | -10% | 19% | -1% | / | /
SMILES | PNC inhibitor | HPGD inh | IMPase Li inh | ALOX12 inhib | IMPase cell inh | 15-hLO-2 inh
O=C(O)[C@@H](O)[C@@H](O)[C@@H]1[O][Sb][O][C@@H]1CO | / | / | / | 1%[11.4 µM] | / | 9%[11.4 µM]
O=C1NC(=O)N(Cc2ccco2)C(=O)/C1=C/c1cccn1CCOc1ccccc1Cl | -4 | 28µM* | -7% | -22% | 7 | /
CC(C)c1ccc(N2C(=O)NC(=O)/C(=C/C=C/c3ccco3)C2=O)cc1 | 19 | 3.2µM* | 13% | -26% | / | /
Cc1c(N=Cc2c(O)n(Cc3ccco3)c(=O)[nH]c2=O)c(=O)n(-c2ccccc2)n1C | -82* | -19% | 31%[38.3 µM] | 4% | 25 | -2%
c1ccc(OP(Oc2ccccc2)Oc2ccccc2)cc1 | / | 0% | -11% | 6% | / | -11%
Clc1ccc(CNC2CN3CCC2CC3)cc1 (configuration not stated) | -80* | 1% | 10% | -1% | / | /
O=c1[nH]c(=O)n(Cc2ccccc2)c(O)c1C=NCCN1CCNCC1 | 8 | 22µM* | 23%[38.3 µM] | -3% | -5 | 19%[2.29 µM]
O=C(c1ccccc1)c1ccccc1N=Cc1c(O)[nH]c(=O)[nH]c1=O | / | / | 2% | / | / | /
CC(=O)NC(Cc1ccc(N(CCCl)CCCl)cc1)C(=O)O (configuration not stated) | 212 | -12% | 3% | -3% | -5 | /
COc1cccc(CN2CCCCC2c2cccnc2)c1 (configuration not stated) | -83* | -16% | -1%[38.3 µM] | -4% | 3 | 4%
COC(=O)C[C@]1(C(=O)OC)CN(C#N)N(c2ccc(Cl)cc2)C12c1ccccc1-c1ccccc12 | -100* | -26% | 11% | -4% | 7 | /
CCCCn1c(O)c(C(CC)=NCCc2ccccc2)c(=O)[nH]c1=O | 7 | -12% | 4%[38.3 µM] | -18% | -1 | -17%
CN1CCN(c2ccc([N+](=O)[O-])c3[nH]o[n+](=O)c23)CC1 | / | / | / | 1%[11.4 µM] | / | -4%[11.4 µM]
CS/C(N)=C(C#N)/C(C#N)=C(\N)SC | / | ? | 25% | -8%[0.00818 µM] | / | ?
COP(=S)(OC)SCN1C(=O)c2ccccc2C1=O | -24 | 20µM* | 0%[38.3 µM] | -27% | -8 | 3%
CCCCN1C(=O)/C(=C\c2ccco2)C(=O)N(CCc2ccccc2)C1=O | 25 | 32µM* | -2%[38.3 µM] | ? | -2 | ?
O=C(NC1(C(F)(F)F)Oc2ccc(Cl)cc2O1)N1CCC2(CC1)OCCO2 (configuration not stated) | 9 | -11% | 20%[38.3 µM] | ? | 3 | 7.9µM*
CN(C)[C@@H]1C(=O)C(C(N)=O)=C(O)[C@]2(O)C(=O)C3=C(O)c4c(O)cccc4[C@@](C)(O)[C@H]3[C@H](O)[C@@H]12 | / | ? | -12% | -8%[25.6 µM] | -8[20.6 µM] | 24%[25.6 µM]
CCOc1ccc(/C=C2/C(=O)NC(=O)N(CCc3ccc(F)cc3)C2=O)cc1 | ? | 10µM* | -4% | -24% | / | /
COc1ccc2c(c1)[C@]13CCCC[C@@H]1[C@H](C2)NCC3 | / | / | / | -4% | 18 | 15%
CC1=CC(=O)c2c(O)cccc2C1=O | / | 25µM*! | 33% | -13% | 23 | -11%
Oc1c(Cl)c(Cl)cc(Cl)c1Cl | / | ? | 0% | -6% | / | 2%
N=C(N)n1cc(/C=N\N=C(N)N)cn1 | / | -13% | -7% | 8%[11.4 µM] | / | 21%[11.4 µM]

From PubChem BioAssay
